The text below walks through data of PubChem BioAssay (NCI).

Compounds without any hit were thinned out: in the full panel of roughly 83,000, 20% have a hit.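 Percent growth is the endpoint: 0 to 100 indicates growth inhibition (40 means 60% inhibition), 0 means no net growth, and negative values indicate cell death.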 The source made the active and inactive calls. How the source made its calls: active means growth percent below 10; inactive means the rest.

This experiment concerns OVCAR-5 ovarian. The experiment in a line: NCI-60 one-dose screen, 48 h (100 = growth as untreated, 0 = no growth, -100 = all killed). Conditions: 10 µM unless noted.
`N/C(=N\C(N)=N\c1nc2ccccc2s1)c1cccc(Cl)c1`: the growth was 111% (inactive).

For the compound `CCOC(=O)[C@@H](C)C[C@H](Cc1ccccc1)NC(=O)c1csc([C@@H](C[C@H](C(C)C)N(C)C(=O)[C@@H](NC(=O)[C@H]2C[C@H](O[Si](C)(C)C(C)(C)C)CCN2C)C(C)C)OC(C)=O)n1`, the growth is 9.08% [9.25 µM] (active).

Consider `COC(=O)/C=C1\S/C(=N\NC(=O)c2cc3ccc2/C=C\c2ccc(cc2)/C=C\3)N(c2ccccc2)C1=O`, for which the growth was 48.2% (inactive).

`NNC(=O)c1ccc(-n2nc(-c3ccccc3)c3ccccc32)cc1`: the growth is 93.8% (inactive).

Turning to `NC(=NCCCOc1ccc(F)cc1)Nc1ccc(I)cc1`, the growth was 89.9% (inactive).

`N#CC1C(C#N)C(C(=O)c2ccc(Br)cc2)N2c3ccccc3C=CC12` (stereo not drawn): the growth was 55.2% (inactive).

Turning to `CCN1C(=O)/C(=C/C(=O)OC)S/C1=N\NC(=O)c1cc2ccc1/C=C\c1ccc(cc1)/C=C\2`, the growth is 100% (inactive).

For the compound `COc1ccccc1/C=C1\Oc2cc(OCCN3CCCC3)ccc2C1=O`, the growth was 86.2% (inactive).

In the case of `Cc1cc2nc3c4ccc(Br)cc4n(CCN(C)C)c3nc2cc1C`, the growth was 25.1% (inactive).

For `C/C(=N\Nc1cc(C)nc2ccc(Br)cc12)c1ccc([N+](=O)[O-])cc1`, the growth was 111% (inactive).

For the compound `COc1cc(C2C3CC4CCCC[C@H]4N3[C@@]3(C(=O)Nc4cc(Cl)ccc43)C2C(=O)c2nc3ccccc3[nH]2)cc(OC)c1OC` (stereo partly drawn), the growth was 73.7% (inactive).

Regarding `O=C1OC(Cc2ccccc2)C1c1ccccc1` (stereo not drawn), the growth is 98.9% (inactive).

In the case of `CC(Oc1ccc(C(=O)O)cc1C(F)(F)F)c1ccc(Oc2ccccc2)cn1` (stereo not drawn), the growth is 102% (inactive).

Regarding `CC(Sc1nc2ccccc2c(=O)n1CCc1ccc(S(N)(=O)=O)cc1)C(=O)Nc1ccc(Cl)cc1` (stereo not drawn), the growth is 85.7% (inactive).

As to `CC1=CCC(OC(=O)C(C)(O)CCC(O)(C(=O)OC2(C)C=CC(O)(C(C)C)CC2)C(C)C)(C(C)C)CC1` (stereo not drawn), the growth was 108% (inactive).

With `ClC1=C(Br)C(Br)(Br)C(=C(Br)Br)C1(Br)Br`, the growth was 110% (inactive).

With `C=C1C(=O)O[C@H]2[C@H]1CC/C(CNC(=O)C(C)c1ccc(CC(C)C)cc1)=C\CC[C@@]1(C)O[C@@H]21` (stereo partly drawn), the growth is 57.3% (inactive).

For `CCCCCN1C=C/C(=C\C(=O)N2CCCc3ccccc32)c2ccccc21`, the growth is 99.8% (inactive).

Turning to `N#Cc1cc(-c2nc3ccccc3s2)c(=O)n(NS(=O)(=O)c2ccccc2)c1N`, the growth is 102% (inactive).

For `CCCOc1ccc(/C=N/Nc2cc(C)nc3ccc(Cl)cc23)cc1`, the growth was 96.3% (inactive).

Take `Cc1cccc(NC(=O)Nc2ccc(-n3cnc4cc(-c5ccc(O)cc5)ccc43)cc2)c1`: the growth was 76.8% (inactive).

For the compound `O=c1c2c(c(=O)n1O)c1c3ccc[nH]c3nc1c1nc3[nH]cccc3c12`, the growth was 103% (inactive).

Consider `O=C(CNCCN1CCOCC1)N1c2cccc3cccc(c23)N(C(=O)CNCCN2CCOCC2)C1c1cn(-c2ccccc2)nc1-c1cccc([N+](=O)[O-])c1`, for which the growth was 107% (inactive).

`O=Cc1cc2ccccc2nc1Oc1ccc(C(F)(F)F)cc1`: the growth is 99.2% (inactive).

On to `COc1ccc(C(=O)/C=C/c2cc3ccccc3n3nnnc23)cc1`, for which the growth was 108% (inactive).

Regarding `CN1CCN(C(=O)[C@]23CCC(C)(C)C[C@H]2C2=CC[C@@H]4[C@@]5(C)C/C(=C/c6cccnc6)C(=O)C(C)(C)[C@@H]5CC[C@@]4(C)[C@]2(C)CC3)CC1`, the growth was 100% (inactive).

On to `CCN(CC)c1ccc(/C=N/NC(=O)CSc2nc3ccccc3c(=O)n2CCc2ccc(S(N)(=O)=O)cc2)c(O)c1`, for which the growth is 47.7% (inactive).

For `CCCCCCNC(=O)Nc1ccc2cc3ccc(NC(=O)NCCCCCC)cc3nc2c1`, the growth is 9.67% (active).

For the compound `CCNC(=O)Oc1ccc(/C(=C(\C)c2ccccc2)c2ccc(OCCN(CC)CC)cc2)cc1`, the growth was 88.2% (inactive).

With `CC/C(=C\c1ccc(OC)cc1)C(=O)c1ccc(OC)cc1`, the growth was 103% (inactive).

As for `CCc1ccc(CNc2ccc(N3CCOCC3)c(C(=O)O)c2)cc1`, the growth is 99.9% (inactive).

As for `Cc1ccc(NS(=O)(=O)c2ccc(-c3cnc(C4CC4)o3)cc2)cc1C(F)(F)F`, the growth was 93.2% (inactive).

Consider `C/C(=N\NC(=O)CSc1nc2ccccc2c(=O)n1CCc1ccc(S(N)(=O)=O)cc1)c1ccccn1`, for which the growth was 39.8% (inactive).

Take `C=C(CBr)[C@@H]1CC[C@]2(COC(C)=O)CC[C@]3(C)[C@H](CC[C@@H]4[C@@]5(C)CCCNC(C)(C)[C@@H]5CC[C@]43C)[C@@H]12`: the growth is 87.3% (inactive).

Consider `COc1ccc(C(=O)Nc2cccc(C3CCc4c(cc(OC)c(OC)c4OC)O3)c2)cc1` (stereo not drawn), for which the growth is 91.1% (inactive).

`N=C(N)c1ccc(OCCCCCCCCCCOc2ccc(C(=N)N)cc2)cc1`: the growth was -91.5% (active).

On to `COc1cc2nc(-c3ccc(Cl)cc3)cc(OCCCN3CCOCC3)c2cc1OC`, for which the growth is 42.8% (inactive).

Take `Brc1ccc2[nH]cc(-c3cncn3CCc3ccccc3)c2c1`: the growth is 71% (inactive).
